Experimental data reported in the supplement of paper PMC10127200.
Counter-ions that a name gives are not always drawn.

Key:
Assay in all cases: Euclidean distance of Cell Painting phenotypic profile (signed KS, 77 features) to DMSO centroid (dimensionless distance); 5 or 10 uM (library dependent); higher = stronger phenotypic change vs DMSO (phenoactivity)
Details in all cases: 48 h
[1] = system: 786-O
Method in brief: (§1)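 Phenoactivity is defined as the Euclidean distance from a compound profile to the median vehicle profile. Each profile comprised 77 Harmony features, scored as signed Kolmogorov-Smirnov statistics versus same-plate vehicle wells, then plate-position corrected, correlation-weighted and replicate-averaged at the top dose. Five cancer lines and one healthy fibroblast line were exposed to library compounds for 48 h at 10 or 5 uM (0.1% DMSO final).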

[2] = system: A549
Method in brief: as §1

[3] = system: DU145
Method in brief: as §1

[4] = system: FB
Method in brief: as §1

[5] = system: HEPG2
Method in brief: as §1

[6] = system: OVCAR4
Method in brief: as §1

Row | SMILES | Euclidean distance [1] | Euclidean distance [2] | Euclidean distance [3] | Euclidean distance [4] | Euclidean distance [5] | Euclidean distance [6]
1 | CC1(C)CC(=O)c2c(C(F)(F)F)nn(-c3ccc(C(N)=O)c(N[C@H]4CC[C@H](OC(=O)CN)CC4)c3)c2C1 | 3.85 | 3.38 | 3.89 | 3.31 | 3.05 | 2.62
2 | O=C(O)[C@]1(Cc2cccc(Nc3nccs3)n2)CC[C@@H](Oc2cccc(Cl)c2F)CC1 | 2.59 | 3.36 | 0.648 | 0.818 | 0.498 | 2.16
3 | N=C(N)NC(=O)c1nc(Cl)c(N)nc1N [Amiloride HCl dihydrate] | 1.53 | 1.27 | 1.11 | 1.58 | 0.663 | 1.28
4 | COc1ccc(CC(C)(C)NC[C@H](O)c2cc(O)cc3c2OCC(=O)N3)cc1 [Olodaterol hydrochloride] | 1.07 | 0.364 | 1.21 | 1.12 | 0.379 | 1.1
5 | CC(NCCC(c1ccccc1)c1ccccc1)c1ccccc1 (stereo not given) [Fendiline hydrochloride] | 1.96 | 2.16 | 1.45 | 1.24 | 2.42 | 1.41
6 | COCCOC(=O)C1=C(C)NC(C)=C(C(=O)OC(C)C)C1c1cccc([N+](=O)[O-])c1 (stereo not given) [Nimodipine] | 1.59 | 1.37 | 1.08 | 1.08 | 1.96 | 1.09
7 | O=C(O)C(O)C(O)C(=O)O (stereo not given) [Tartaric acid] | 0.758 | 0.688 | 0.848 | 1.25 | 0.481 | 0.632
8 | NC(=O)N1c2ccccc2CC(=O)c2ccccc21 [Oxcarbazepine] | 2.18 | 1.39 | 1.26 | 1.19 | 1.13 | 1.57
9 | CN(C)CCc1c[nH]c2ccc(CS(=O)(=O)N3CCCC3)cc12 [Almotriptan Malate] | 1.05 | 0.798 | 0.545 | 1.14 | 1.78 | 1.51
10 | O=C(NCc1c(F)cc(F)cc1F)c1cn2c(c(O)c1=O)C(=O)N1[C@H]3CC[C@H](C3)O[C@@H]1C2 [Bictegravir] | 1.77 | 3.73 | 2.63 | 2.16 | 1.04 | 2.99
11 | NC[C@H]1O[C@H](O[C@H]2[C@H](O[C@@H]3O[C@H](CO)[C@@H](O)[C@H]3O)[C@@H](O)[C@H](N)C[C@@H]2N)[C@H](N)[C@@H](O)[C@@H]1O [Ribostamycin Sulfate] | 1.45 | 1.17 | 1.23 | 0.806 | 0.615 | 1.22
12 | C=C1CC[C@H](O)C/C1=C/C=C1\CCC[C@]2(C)[C@@H]([C@H](C)/C=C/[C@H](C)C(C)C)CC[C@@H]12 [Vitamin D2] | 2.59 | 0.759 | 5.76 | 1.38 | 2.02 | 2.05
13 | NC(=O)c1ncn([C@@H]2O[C@H](CO)[C@@H](O)[C@H]2O)n1 [Ribavirin] | 0.706 | 0.843 | 0.599 | 0.808 | 0.875 | 0.963
14 | Nc1ccc(S(=O)(=O)Nc2ncccn2)cc1 [Sulfadiazine] | 1.39 | 0.735 | 1.5 | 1.03 | 2.25 | 1.43
15 | C=C[C@@]1(C)CC(=O)[C@]2(O)[C@@]3(C)[C@@H](O)CCC(C)(C)[C@@H]3[C@H](O)[C@H](OC(C)=O)[C@@]2(C)O1 [Forskolin] | 1.79 | 1.04 | 1.39 | 1.18 | 1.34 | 1.23
16 | O=c1[nH]c2ccccc2n1CCN1CCN(c2cccc(C(F)(F)F)c2)CC1 [Flibanserin] | 1.14 | 1.22 | 0.833 | 1.07 | 0.806 | 1.35
17 | Clc1ccc(C(Cn2ccnc2)OCc2ccsc2Cl)c(Cl)c1 (stereo not given) [Tioconazole] | 1.07 | 0.786 | 2.41 | 1.25 | 1.14 | 1.44
18 | COc1ccnc2[nH]cc(C(=O)C(=O)N3CCN(C(=O)c4ccccc4)C[C@H]3C)c12 | 0.998 | 1.1 | 0.533 | 0.737 | 0.554 | 1.47
19 | O=C1Nc2ccccc2/C1=C1/Nc2ccccc2C1=O [Indirubin] | 1.05 | 1.12 | 0.786 | 0.965 | 1.58 | 1.03
20 | CC(C)OC(=O)CCC/C=C\C[C@@H]1[C@@H](CC[C@@H](O)CCc2ccccc2)[C@H](O)C[C@@H]1O [Latanoprost] | 1.13 | 0.914 | 0.738 | 1.14 | 0.925 | 1.15
21 | CC(=O)OCC(=O)[C@@]1(O)CC[C@H]2[C@@H]3CCC4=CC(=O)CC[C@]4(C)[C@H]3C(=O)C[C@@]21C [Cortisone acetate] | 1.03 | 0.746 | 1.1 | 1.06 | 0.755 | 1.67
22 | C=C(CC)C(=O)c1ccc(OCC(=O)O)c(Cl)c1Cl [Ethacrynic Acid] | 1.19 | 1.01 | 1.03 | 1.17 | 1.05 | 1.14
23 | COCCNCCc1cccc(Nc2ncc3c(n2)-c2ccccc2[C@H](c2ccccc2F)C3)c1 [Derazantinib(ARQ-087)] | 6.37 | 4.25 | 5.6 | 3.69 | 4.56 | 4
24 | CC(=O)Oc1cc(C(F)(F)F)ccc1C(=O)O [Triflusal] | 1.03 | 1.2 | 0.857 | 0.956 | 0.829 | 1.16
25 | CCOc1ccc2c(c1)C(C)=CC(C)(C)N2 [Ethoxyquin] | 0.933 | 1.17 | 0.847 | 1.62 | 0.54 | 1.95
26 | CC(=O)Nc1cccc(-n2c(=O)n(C3CC3)c(=O)c3c(Nc4ccc(I)cc4F)n(C)c(=O)c(C)c32)c1 | 3.52 | 3.28 | 3.33 | 3.79 | 1.56 | 1.94
27 | C/C(=C\c1ccc(C(=O)O)cc1)c1ccc2c(c1)C(C)(C)CCC2(C)C [TTNPB (Arotinoid Acid)] | 0.687 | 1.39 | 1.07 | 2.49 | 1.61 | 1.35
28 | O=C(O)COC(=O)Cc1ccccc1Nc1c(Cl)cccc1Cl [Aceclofenac] | 1.26 | 0.455 | 1.1 | 0.795 | 0.607 | 0.86
29 | OC(CCCN1CCCCC1)(c1ccccc1)c1ccccc1 [Diphenidol HCl] | 1.04 | 0.66 | 0.884 | 0.867 | 0.89 | 1.09
30 | CO[C@H]1C[C@@H]2CC[C@@H](C)[C@@](O)(O2)C(=O)C(=O)N2CCCC[C@H]2C(=O)O[C@H]([C@H](C)C[C@@H]2CC[C@@H](OP(C)(C)=O)[C@H](OC)C2)CC(=O)[C@H](C)/C=C(\C)[C@@H](O)[C@@H](OC)C(=O)[C@H](C)C[C@H](C)/C=C/C=C/C=C/1C [Deforolimus] | 2.73 | 2.02 | 1.35 | 3.08 | 1.23 | 2.14
